What all share (experiment): log2 fold change, soluble protein after heating vs DMSO (PISA); higher = thermal stabilisation; K562 cells, 10 uM, 30 min; active = over 0.2 and 3.5 SD of the protein, either way, in both replicates (recomputed)
Compound in experiment [1]: Cc1sc2c(c1C)C(c1ccc(Cl)cc1)=N[C@@H](CC(=O)OC(C)(C)C)c1nnc(C)n1-2
In short, it runs like this: (§1)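 K562 cells at 2×10^6 cells/mL were treated for 30 min with 10 μM compound, and aliquots were heated for 3 min over 48°C-58°C before pooling. Extraction used PBS with 0.5% NP-40 at 4°C, and soluble protein was the supernatant after 21,000xg for 90 min, measured by TMTpro 16plex LC-MS/MS with channel sums equalised. Thermal stability values, relative to control samples and from duplicates, are log2 fold changes.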

Compound in experiment [2]: C1=CC=C(C=C1)[C@H](COC2=CC3=C(C=C2)NC(=O)N3)NC(=O)C4=CC=CN(C4=O)CC5=CC(=C(C=C5)F)F
An outline of the steps: as §1

Compound in experiment [3]: CC1=C(SC2=C1C(=N[C@H](C3=NN=C(N32)C)CC(=O)N)C4=CC=C(C=C4)Cl)C
An outline of the steps:
as §1

Compound in experiment [4]: CC1=C2C(=CC=C1)N=C(N(C2=O)C3=CC=CC=C3C)CN4C=NC5=C(N=CN=C54)N
In short, it runs like this:
as §1

Compound in experiment [5]: c1ccc([C@@H]2C[C@H]2NC2CCNCC2)cc1
In short, it runs like this: as §1

The full data set covers some 7,900 targets. This sample favours those with a hit. About 0.6% of all pairs of compound and target were hits. Unmarked numbers belong to inactive results.

Sequence of UniProt P60602 (P60602 whole entry, looked up): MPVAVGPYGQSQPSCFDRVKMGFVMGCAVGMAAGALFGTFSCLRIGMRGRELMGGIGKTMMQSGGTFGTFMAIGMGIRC
Sequence of UniProt Q8WWV3 (Q8WWV3 whole entry, looked up): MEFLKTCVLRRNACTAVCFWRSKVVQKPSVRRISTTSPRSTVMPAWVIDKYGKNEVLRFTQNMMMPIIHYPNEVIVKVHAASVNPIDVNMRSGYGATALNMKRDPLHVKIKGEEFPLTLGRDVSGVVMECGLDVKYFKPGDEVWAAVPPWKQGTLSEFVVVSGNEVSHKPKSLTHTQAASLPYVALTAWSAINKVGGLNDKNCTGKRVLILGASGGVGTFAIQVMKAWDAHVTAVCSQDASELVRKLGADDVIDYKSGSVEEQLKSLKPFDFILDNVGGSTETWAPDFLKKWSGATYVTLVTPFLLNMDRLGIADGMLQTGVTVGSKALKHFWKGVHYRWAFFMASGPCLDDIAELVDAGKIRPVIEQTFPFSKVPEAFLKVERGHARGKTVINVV
Sequence of UniProt P60903 (P60903 whole entry, looked up): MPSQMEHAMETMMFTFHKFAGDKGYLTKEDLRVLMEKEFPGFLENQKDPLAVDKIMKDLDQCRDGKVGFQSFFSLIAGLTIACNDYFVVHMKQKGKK
Sequence of UniProt P63208 (P63208 whole entry, looked up): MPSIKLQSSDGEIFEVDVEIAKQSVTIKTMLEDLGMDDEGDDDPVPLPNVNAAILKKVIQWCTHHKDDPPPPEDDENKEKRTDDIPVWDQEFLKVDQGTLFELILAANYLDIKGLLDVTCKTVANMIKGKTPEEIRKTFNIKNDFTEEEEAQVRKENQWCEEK
Sequence of UniProt O75792 (O75792 whole entry, looked up): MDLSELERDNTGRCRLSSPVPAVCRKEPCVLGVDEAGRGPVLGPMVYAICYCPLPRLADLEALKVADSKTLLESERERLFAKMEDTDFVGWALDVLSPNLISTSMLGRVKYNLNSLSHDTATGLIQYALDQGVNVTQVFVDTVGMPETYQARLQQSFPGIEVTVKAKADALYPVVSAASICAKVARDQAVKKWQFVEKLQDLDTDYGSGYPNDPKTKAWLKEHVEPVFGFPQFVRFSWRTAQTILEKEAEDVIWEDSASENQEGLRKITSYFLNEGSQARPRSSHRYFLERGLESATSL
Sequence of UniProt P43003 (P43003 whole entry, looked up): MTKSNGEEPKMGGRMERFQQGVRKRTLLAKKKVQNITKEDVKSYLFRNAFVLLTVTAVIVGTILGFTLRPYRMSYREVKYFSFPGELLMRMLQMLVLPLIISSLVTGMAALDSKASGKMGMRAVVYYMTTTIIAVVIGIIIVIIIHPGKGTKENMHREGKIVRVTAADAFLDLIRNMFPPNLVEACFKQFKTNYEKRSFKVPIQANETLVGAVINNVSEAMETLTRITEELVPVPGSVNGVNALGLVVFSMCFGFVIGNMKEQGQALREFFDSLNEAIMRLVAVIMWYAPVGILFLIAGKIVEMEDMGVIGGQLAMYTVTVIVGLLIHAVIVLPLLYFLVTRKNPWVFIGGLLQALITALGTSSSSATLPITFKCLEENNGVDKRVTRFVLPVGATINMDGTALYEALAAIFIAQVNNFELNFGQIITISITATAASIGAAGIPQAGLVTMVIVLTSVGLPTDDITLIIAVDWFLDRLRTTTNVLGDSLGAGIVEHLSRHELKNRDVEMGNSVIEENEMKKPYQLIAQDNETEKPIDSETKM
Sequence of UniProt Q02383 (Q02383 whole entry, looked up): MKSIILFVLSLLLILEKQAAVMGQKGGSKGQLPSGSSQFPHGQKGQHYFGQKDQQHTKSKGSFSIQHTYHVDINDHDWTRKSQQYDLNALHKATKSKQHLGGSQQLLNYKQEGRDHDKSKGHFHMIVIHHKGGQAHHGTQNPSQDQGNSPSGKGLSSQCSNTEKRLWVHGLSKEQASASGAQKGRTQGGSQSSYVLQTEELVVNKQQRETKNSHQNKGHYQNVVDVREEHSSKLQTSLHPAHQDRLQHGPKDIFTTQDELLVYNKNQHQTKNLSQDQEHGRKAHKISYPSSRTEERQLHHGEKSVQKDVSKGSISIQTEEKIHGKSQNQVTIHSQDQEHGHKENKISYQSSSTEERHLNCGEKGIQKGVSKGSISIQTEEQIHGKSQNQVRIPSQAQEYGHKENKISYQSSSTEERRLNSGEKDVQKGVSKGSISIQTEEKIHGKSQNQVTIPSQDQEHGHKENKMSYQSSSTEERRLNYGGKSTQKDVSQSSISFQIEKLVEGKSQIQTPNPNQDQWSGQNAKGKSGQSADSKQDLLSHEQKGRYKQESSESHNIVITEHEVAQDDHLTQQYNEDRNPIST
Sequence of UniProt A6NEQ0 (A6NEQ0 whole entry, looked up): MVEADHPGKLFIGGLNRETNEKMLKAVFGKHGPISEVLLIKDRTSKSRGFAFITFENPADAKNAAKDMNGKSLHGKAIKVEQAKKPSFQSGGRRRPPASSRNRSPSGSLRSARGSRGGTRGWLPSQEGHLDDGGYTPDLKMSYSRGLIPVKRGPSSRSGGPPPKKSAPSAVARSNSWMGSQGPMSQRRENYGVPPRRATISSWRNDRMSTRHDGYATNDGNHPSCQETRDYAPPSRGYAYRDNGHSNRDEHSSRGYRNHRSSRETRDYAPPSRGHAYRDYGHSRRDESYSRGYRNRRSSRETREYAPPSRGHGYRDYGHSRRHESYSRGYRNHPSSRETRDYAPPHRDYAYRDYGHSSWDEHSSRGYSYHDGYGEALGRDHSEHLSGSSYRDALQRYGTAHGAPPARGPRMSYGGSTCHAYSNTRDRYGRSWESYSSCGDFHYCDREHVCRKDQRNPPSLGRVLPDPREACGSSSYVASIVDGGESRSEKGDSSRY
Sequence of UniProt Q5PRF9 (Q5PRF9 whole entry, looked up): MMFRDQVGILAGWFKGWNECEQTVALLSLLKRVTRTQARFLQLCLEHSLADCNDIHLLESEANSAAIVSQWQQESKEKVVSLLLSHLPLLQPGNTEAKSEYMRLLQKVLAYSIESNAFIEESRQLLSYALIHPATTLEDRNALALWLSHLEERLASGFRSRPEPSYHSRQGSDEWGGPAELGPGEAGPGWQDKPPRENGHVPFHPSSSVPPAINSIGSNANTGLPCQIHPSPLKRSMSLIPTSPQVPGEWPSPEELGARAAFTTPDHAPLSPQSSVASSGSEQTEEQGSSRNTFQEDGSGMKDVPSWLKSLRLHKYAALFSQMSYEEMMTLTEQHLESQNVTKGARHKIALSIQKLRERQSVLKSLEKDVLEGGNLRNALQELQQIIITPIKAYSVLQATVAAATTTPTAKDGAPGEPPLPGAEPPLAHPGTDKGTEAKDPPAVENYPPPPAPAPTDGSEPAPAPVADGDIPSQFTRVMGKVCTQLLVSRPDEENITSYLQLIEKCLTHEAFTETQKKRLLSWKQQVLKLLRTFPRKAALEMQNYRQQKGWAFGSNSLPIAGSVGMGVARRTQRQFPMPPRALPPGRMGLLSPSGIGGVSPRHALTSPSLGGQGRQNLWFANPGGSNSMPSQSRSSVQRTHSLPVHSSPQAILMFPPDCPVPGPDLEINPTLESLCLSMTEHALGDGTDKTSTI
Sequence of UniProt Q5T8P6 (Q5T8P6 whole entry, looked up): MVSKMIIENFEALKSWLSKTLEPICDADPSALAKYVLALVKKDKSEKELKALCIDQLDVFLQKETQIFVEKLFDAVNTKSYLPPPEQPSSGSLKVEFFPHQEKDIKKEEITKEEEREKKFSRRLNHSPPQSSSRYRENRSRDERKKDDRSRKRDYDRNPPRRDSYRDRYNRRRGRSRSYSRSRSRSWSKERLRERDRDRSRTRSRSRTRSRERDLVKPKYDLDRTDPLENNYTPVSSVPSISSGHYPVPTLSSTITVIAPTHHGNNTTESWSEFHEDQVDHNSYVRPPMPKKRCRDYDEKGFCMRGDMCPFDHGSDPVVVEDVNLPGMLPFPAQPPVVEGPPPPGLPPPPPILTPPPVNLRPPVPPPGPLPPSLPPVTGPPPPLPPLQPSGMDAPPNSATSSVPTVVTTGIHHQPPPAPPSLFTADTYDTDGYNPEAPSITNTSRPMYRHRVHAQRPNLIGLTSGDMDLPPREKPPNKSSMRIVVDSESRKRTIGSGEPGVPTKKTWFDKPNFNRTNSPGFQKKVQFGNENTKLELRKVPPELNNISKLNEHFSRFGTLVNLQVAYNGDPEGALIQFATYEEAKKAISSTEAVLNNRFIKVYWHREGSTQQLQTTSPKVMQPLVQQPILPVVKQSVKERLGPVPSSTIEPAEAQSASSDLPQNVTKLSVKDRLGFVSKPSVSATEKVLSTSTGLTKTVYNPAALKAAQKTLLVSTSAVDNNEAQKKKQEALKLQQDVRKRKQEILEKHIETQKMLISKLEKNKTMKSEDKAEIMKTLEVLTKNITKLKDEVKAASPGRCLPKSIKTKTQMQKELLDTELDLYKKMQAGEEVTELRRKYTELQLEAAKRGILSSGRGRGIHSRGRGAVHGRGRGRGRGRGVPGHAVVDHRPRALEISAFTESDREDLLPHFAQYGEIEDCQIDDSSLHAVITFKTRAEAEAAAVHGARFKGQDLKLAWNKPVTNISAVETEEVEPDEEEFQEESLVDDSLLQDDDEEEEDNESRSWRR
Sequence of UniProt Q5RL73 (Q5RL73 whole entry, looked up): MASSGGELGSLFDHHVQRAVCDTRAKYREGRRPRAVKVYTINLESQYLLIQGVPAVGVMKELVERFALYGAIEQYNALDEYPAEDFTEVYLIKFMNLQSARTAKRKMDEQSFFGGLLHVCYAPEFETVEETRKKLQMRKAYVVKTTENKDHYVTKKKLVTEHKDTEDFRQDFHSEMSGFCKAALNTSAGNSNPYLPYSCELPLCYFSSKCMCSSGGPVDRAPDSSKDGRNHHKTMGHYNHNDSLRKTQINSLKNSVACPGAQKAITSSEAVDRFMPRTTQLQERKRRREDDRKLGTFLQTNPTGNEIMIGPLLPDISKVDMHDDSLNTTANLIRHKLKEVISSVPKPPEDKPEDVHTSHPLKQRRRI
Sequence of UniProt O14796 (O14796 whole entry, looked up): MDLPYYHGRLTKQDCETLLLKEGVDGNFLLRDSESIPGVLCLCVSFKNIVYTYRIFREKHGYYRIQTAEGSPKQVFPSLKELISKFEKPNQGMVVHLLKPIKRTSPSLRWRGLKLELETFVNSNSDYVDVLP

RPS3 (UniProt E9PJN9): the log2 fold change in experiment [1] was 0.141.
As for SDCBP isoform 2 (UniProt O00560), the values for the log2 fold change in experiment [2] and in experiment [1] were -0.08 and 0.169, respectively.
Regarding RNASEH2A (UniProt O75792), the log2 fold change in experiment [2] is -0.008; in experiment [3], 0.065; in experiment [4], 0.183; in experiment [1], -0.025; in experiment [5] it was -0.01.
The like results for SLC1A3 (UniProt P43003) were, in that order, -0.031, 0.003, -0.016, 0.17 and 0.039.
Take SKP1 (UniProt P63208): the log2 fold change in experiment [2] is -0.035; in experiment [3] it was -0.008; in experiment [4], 0; in experiment [1], -0.036; in experiment [5] it was -0.017.
Regarding RTN4IP1 (UniProt Q8WWV3), the log2 fold change in experiment [2] was 0; in experiment [3] it was 0.07; in experiment [4] it was 0.999 (active); in experiment [1], -0.051; in experiment [5], -0.108.
On to SEMG2 (UniProt Q02383), for which the log2 fold change was 0.038 in experiment [2], 0.063 in experiment [3], -0.047 in experiment [1] and -0.066 in experiment [5].
On to RUNX1 isoform 8 (UniProt Q01196), for which the log2 fold change was -0.042 in experiment [2] and 0.025 in experiment [4].
As for S100A10 (UniProt P60903), the log2 fold change in experiment [2] was 0.651; in experiment [3], 0.061; in experiment [1], -0.127; in experiment [5] it was -0.01.
Take RPS3A (UniProt D6R9B6): the log2 fold change in experiment [1] is 0.248.
Consider SH2D1B (UniProt O14796), for which the log2 fold change was 0.205 in experiment [3], -0.047 in experiment [4], 0.003 in experiment [1] and 0.033 in experiment [5].
With RICTOR isoform 3 (UniProt Q6R327), the log2 fold change in experiment [1] was 0.043.
As for SF3B5 (UniProt Q9BWJ5), the log2 fold change in experiment [2] was 0.056; in experiment [4], -0.032; in experiment [1], 0.007.
On to RAD50 isoform 2 (UniProt Q92878), for which the log2 fold change was -0.006 in experiment [2]; 0.017 in experiment [3]; 0.061 in experiment [4]; 0 in experiment [1]; 0.014 in experiment [5].
For SCPEP1 (UniProt Q9HB40), the log2 fold change in experiment [2] is 0.006; in experiment [3], -0.006; in experiment [4], -0.001; in experiment [1] it was 0.007; in experiment [5], -0.007.
As for ROMO1 (UniProt P60602), the log2 fold change in experiment [2] was 0.045; in experiment [3], -0.061; in experiment [1], 0.172; in experiment [5], 0.082.
On the same counts, the results for SAMD4B (UniProt Q5PRF9) are 0.107, -0.027, 0.039 and 0.058.
Turning to RBMY1E (UniProt A6NEQ0), the log2 fold change in experiment [2] was 0.063; in experiment [3], -0.02; in experiment [1], 0.001; in experiment [5], 0.145.
For the target RPS18 (UniProt P62269), the log2 fold change in experiment [2] is 0.088; in experiment [3], -0.125; in experiment [4], -0.04; in experiment [1] it was 0.099; in experiment [5], 0.004.
As to SASH1 (UniProt O94885), the log2 fold change in experiment [2] is -0.044; in experiment [3] it was 0.092; in experiment [4], 0.037; in experiment [1], -0.045; in experiment [5], -0.161.
On the same counts, the results for RBM26 isoform 2 (UniProt Q5T8P6) are -0.068, 0.016, 0.144, -0.011 and 0.012.
Take RBM48 isoform 2 (UniProt Q5RL73): the log2 fold change in experiment [2] is 0.008; in experiment [3], 0.058; in experiment [1], -0.36; in experiment [5], 0.113.
On to SIK3 (UniProt H0Y4E8), for which the log2 fold change in experiment [3] is 0.034; in experiment [4], 0.025; in experiment [1], 0.118; in experiment [5] it was 0.028.
